According to PubChem BioAssay AID880 (National Center for Advancing Translational Sciences (NCATS), 2007):
“And” between values parts separate entries of the source, which are not always exact repeats. Identical values can stand only once. Screen size: about 230,000 compounds; about 1,000 (0.43%) were called active. The sample as a whole holds a higher share of actives than the screen did. Values without a mark were called inactive. The call rests on the fitted dose curve; in most records, active means well fitted inhibition curve with a large enough effect (not every such curve was filed as active); inactive means no such curve, though single readings can be large or run the other way.

Biological target: Guanine nucleotide-binding protein G(i) subunit alpha-1 (Homo sapiens) (UniProt P63096)
Sequence (P63096 whole entry, looked up): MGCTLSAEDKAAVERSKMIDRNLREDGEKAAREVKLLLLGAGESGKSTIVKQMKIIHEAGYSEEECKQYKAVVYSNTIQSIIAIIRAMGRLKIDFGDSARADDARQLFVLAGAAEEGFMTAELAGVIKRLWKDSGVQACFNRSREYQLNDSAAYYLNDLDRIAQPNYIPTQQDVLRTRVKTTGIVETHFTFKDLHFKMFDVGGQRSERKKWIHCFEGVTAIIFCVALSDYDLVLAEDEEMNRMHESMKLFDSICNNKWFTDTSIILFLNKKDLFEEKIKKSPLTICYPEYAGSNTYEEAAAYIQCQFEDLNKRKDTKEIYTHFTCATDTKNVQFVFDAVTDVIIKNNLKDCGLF
Experiment: qHTS Assay for Inhibitors of RGS12 GoLoco Motif Activity (Red Fluorophore); further: nearly all actives have a fitted effect of over 30% in size
Conditions: Gai1:RGS12 GoLoco peptide FP, rhodamine, 10 min; series mostly up to 61.6 µM; activity, negative = inhibition: at the top concentration
Description: Assay Submitter: Siderovski, David P, University of North Carolina at Chapel Hill
Screening Center PI: Austin, C.P.
Screening Center: NIH Chemical Genomics Center [NCGC]
G-protein-coupled receptors (GPCRs) are major targets for drug discovery. The regulator of G-protein signaling (RGS)-protein family has important roles in GPCR signal transduction. RGS proteins contain a conserved RGS-box, which is often accompanied by other signaling regulatory elements. RGS proteins accelerate the deactivation of G proteins to reduce GPCR signaling; however, some also have an effector function and transmit signals. Combining GPCR agonists with RGS inhibitors should potentiate responses, and could markedly increase the agonist's regional specificity. The diversity of RGS proteins with highly localized and dynamically regulated distributions in brain makes them attractive targets for pharmacotherapy of central nervous system disorders. […] A complex of Gai1 and fluorescently labeled G-alpha-binding peptide (the "GoLoco motif") derived from RGS12 is incubated with library members. Inhibitors of the binding are detected by a decrease in the fluorescence polarization (FP) of the fluorophore. Protein was supplied by Prof. David Siderovski, University of North Carolina at Chapel Hill.
Assay Buffer: 10 mM Tris-HCl, 150 mM NaCl, 0.1 mM GDP (prepared fresh), and 0.05% NP40 at pH 7.5.
15 nM Rhodamine labeled peptide/25 nM protein in columns 1, 2, 5 - 48. Titration of unlabeled peptide control ([H][…][NH2], custom synthesized and HPLC-purified by Tufts University Core Facility) from 20 mM, then 1:2 dilution, 16-point in duplicate, pin-transferred to column 2, rows 1 to 32. Column 1 is neutral.
Rhodamine-labeled peptide (Rhodamine-[…]-NH2) was custom-synthesized and HPLC-purified by Invitrogen (Carlsbad, CA).
Four uL of reagents were dispensed to 1536-well Greiner black solid-bottom plates. Compounds and controls (23 nL) were transferred via Kalypsys PinTool. The plates were incubated for 10 min at room temperature, and then read on ViewLux (Perkin-Elmer) High-throughput CCD imager using BODIPY for the rhodamine-labeled decapeptide probe. During dispense, reagent bottles were kept submerged into 4 deg C water bath and all liquid lines were covered with aluminum foil to minimize probe and protein degradation. All screening operations were performed on a Kalypsys robotic system (Kalypsys, Inc., San Diego, CA) containing one RX-130 and two RX-90 anthropomorphic robotic arms.
On the % scale 0 is the no-effect control and ±100 the full control effect; potency means the concentration at half of the fitted maximal effect.

SMILES | activity, negative = inhibition [%] | Potency
COc1ccc(-c2nc(CS(=O)CC(=O)N3CCc4ccccc4C3)c(C)o2)cc1 (stereo not drawn) | 8.47 | –
Cc1ccc(-c2csc(NC(=O)Cn3[nH]c(=O)c4ccccc4c3=O)n2)cc1 | 23.6 | –
Nc1nc2c(ncn2[C@@H]2O[C@H](COP(=O)(O)OP(=O)(O)OP(=O)(O)O)[C@@H](O)C2O)c(=O)[nH]1 (stereo partly drawn) | 2.15 | –
CC(=O)c1ccc(OCCN2CCOCC2)cc1 | -13.5 | –
COC1(C2=NCCN2)COc2ccccc2O1 (stereo not drawn) | 7.05 | –
CCN1/C(=C/C(=S)Nc2ccccc2)Sc2ccccc21 | 31.8 | –
COc1ccc(C)cc1-n1nnnc1SCc1nc2ccccc2c(=O)[nH]1 | 25 | –
O=c1ccn([C@@H]2O[C@H](COP(=O)(O)OP(=O)(O)OP(=O)(O)O)[C@@H](O)[C@H]2O)c(=O)[nH]1 | 1.87 | –
CC[N+](C)(CC)CCC[n+]1c(-c2ccccc2)c2cc(N)ccc2c2ccc(N)cc21 | – | 4.47 µM (active) and 12.6 µM (active)
O=C(C1=C[C@H](C2CC2)C[C@H](OCc2ccc(CO)cc2)O1)N1CCN(Cc2ccccc2)CC1 | 3.38 | –
CCOC(=O)N1CCN(Cc2nc3ccc([N+](=O)[O-])cc3c(=O)n2-c2cccc(OC)c2)CC1 | -0.269 | –
NC(=O)c1nsc(C(=O)N(CC(=O)NCc2ccc(F)cc2)Cc2ccco2)c1N | -6.49 | –
CN(C)CCCCCN(C)Cc1cc2ccccc2o1 | 1.21 | –
O=[N+]([O-])c1cc(S(=O)(=O)CCCN2CCOCC2)ccc1F | 9.83 | –
CC(O)[C@@H](N)C(=O)O (stereo partly drawn) | 0.527 | –
CCN1C(=O)c2cccc3c(N)ccc1c23 | 7.95 | –
COc1ccc(CC(N)C(=O)NC2C(O)[C@H](n3cnc4c(N(C)C)ncnc43)O[C@@H]2CO)cc1 (stereo partly drawn) | 3.32 | –
O=P(O)(O)C(O)c1ccc2ccccc2c1 (stereo not drawn) | -0.516 | –
COC(=O)c1nn(-c2cccc(Cl)c2)ccc1=O | 5.66 | –
CCN1/C(=C\c2ccc3ccccc3[n+]2CC)Sc2cc(C)ccc21 | 70.9 | –
O=c1[nH]c2c(c(=O)n1Cc1ccccc1)CCC2 | -1.69 | –
O=c1[nH]n(-c2ccc([N+](=O)[O-])cc2)c(=O)c2ccccc12 | – | 14.1 µM (active)
Cc1csc(-c2coc3cc(O[C@@H]4O[C@H](CO)[C@@H](O)[C@@H](O)[C@H]4O)ccc3c2=O)n1 | 2.68 | –
C=CCSc1nc(N)cc(=O)[nH]1 | – | inactive
CC(Sc1nc2c([nH]c3ccccc32)c(=O)n1C)c1ccccc1 (stereo not drawn) | -2.16 | –
O=P(O)(CN1CCCCCC1)C1Cc2ccccc2C1 | -3.29 | –
CCOC(=O)Nc1ccccc1N1C(=O)c2ccccc2C1=O | 1.1 | –

SMILES | activity, negative = inhibition [%] | Potency
O=C(OCc1ccccc1)c1ccc(O)cc1 | 9.09 | –
CC(C)c1cnc(NC(=O)Cc2ccccc2)s1 | 9.35 | –
COc1cc(C(=O)NCc2ccc3c(c2)cc(C)n3C)cc(OC)c1OC | -5.23 | –
C=C1O[C@@](CO)(n2cnc3c(N)ncnc32)[C@H](O)[C@@H]1O | 1.48 | –
C[N+](C)(C)CCNC(=O)c1c(O)c2c([nH]c1=O)CCCC2 | – | 1.12 µM (active)
O=C(CSc1ncnc2c1cnn2CCc1ccccc1)Nc1ccc(F)cc1 | -3.51 | –
COC(=O)/C=C\C(=O)Nc1cccc([N+](=O)[O-])c1 | – | 0.891 µM (active)
COc1ccc(OCCC(=O)c2ccc(OC)cc2)cc1 | 3.76 | –
Cc1ccccc1C1=N/C(=C/c2cccnc2)C(=O)O1 | 3.85 | –
CCOC(=O)c1cc2n(c1N)-c1ccccc1C2=O | – | 17.8 µM (active)
CC(C)=CCN1CCC2(CCc3ccccc32)CC1 | 7.2 | –
Cc1ccc(CCCOC(=O)C[N+]2(C)CCCC2)cc1 | – | 7.08 µM (active)
O=C(O)/C=C/c1ccc(OCCCF)cc1 | 4.77 | –
Cc1ccc(C2=C/C(=C\c3cccnc3)C(=O)O2)cc1 | – | 0.794 µM (active)
Cc1nn(C)cc1N1C(=O)c2cccc3c(N)ccc(c23)C1=O | – | 14.1 µM (active)
CCOC(=O)C1(CC2CCCCO2)CCN(Cc2nc(-c3cccs3)oc2C)CC1 (stereo not drawn) | 7.2 | –
Cc1ccccc1CN1C[C@@H]2C[C@@H](c3ccc4nsnc4c3)N3CCC[C@@]23C1=O | 6.4 | –
Cc1ccc(-c2nc3ccccc3[nH]c2=O)cc1 | 0.424 | –
CC/C=C\C/C=C\C/C=C\C/C=C\C/C=C\C/C=C\CCC(=O)NC(C)C(=O)O (stereo not drawn) | 5.36 | –
COc1ccc(-c2nc(CS(=O)CC(=O)NCc3cccnc3)c(C)o2)cc1OC (stereo not drawn) | 7.34 | –
CC1(C)C=CC(=O)[C@]2(C)C1CC(=O)[C@]1(C)C2CC[C@@]2(C)C(c3ccoc3)OC(=O)C3OC321 (stereo partly drawn) | -47.9 | –
O=C1OC(c2ccc(Cl)cc2)=N/C1=C\c1cccnc1 | 12 | –
CCOC(=O)C1=NO[C@@]2(C=C(Br)C(=O)[C@H]3O[C@H]32)C1 | -2.47 | –
CC(C)(C)C1CCC(=NNC(=O)c2cc(-c3ccccc3)n[nH]2)CC1 (stereo not drawn) | 10.8 | –
Oc1ccc(CNc2ccccc2O)cc1 | 71.8 | –
N#Cc1ccccc1CN1C(=O)S/C(=C/c2cccn2-c2cccc(C(=O)O)c2)C1=O | 66.7 | –
